Compound activity as filed in PubChem BioAssay.
Hits are enriched below; roughly 18% of the tested compounds scored in any of these assays.
DT40 TDP1 no CPT – qHTS for Inhibitors of human tyrosyl-DNA phosphodiesterase 1 (TDP1): qHTS in cells in absence of CPT. DT40 Tdp1-/- hTDP1 cells, no CPT, ATP luminescence, 48 h. Potency, µM (series often up to 46.2 µM), for the others: top-dose activity change, negative = growth inhibition, usual class: inhibitors. 15% of 420,000 active. AID 686978, 2013; also: potency is read from the fitted curve at half-maximal effect; % is scaled to controls: 0 for no effect and ±100 for the full control effect; nearly all actives have a fitted effect of over 55% in size
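A cellular qHTS used chicken DT40 cells lacking endogenous Tdp1 but carrying stably transfected human TDP1. Compounds were applied without camptothecin, and cell growth kinetics were judged by ATP-dependent luminescence after ≥48 hr.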
TDP1 inh – inhibitors of human tyrosyl-DNA phosphodiesterase TDP1. 0.28% of 350,000 active. Potency, µM (doses to about 130 µM), inactives show at the top dose activity change, negative = inhibition, actives largely listed as inhibitors. Q9NUW8. recombinant TDP1, AlphaScreen DNA substrate cleavage. AID 485290; also: potency is read from the fitted curve at half-maximal effect; % is scaled to controls: 0 for no effect and ±100 for the full control effect; nearly all actives have a fitted effect of over 40% in size
Target sequence (Q9NUW8 whole entry, looked up): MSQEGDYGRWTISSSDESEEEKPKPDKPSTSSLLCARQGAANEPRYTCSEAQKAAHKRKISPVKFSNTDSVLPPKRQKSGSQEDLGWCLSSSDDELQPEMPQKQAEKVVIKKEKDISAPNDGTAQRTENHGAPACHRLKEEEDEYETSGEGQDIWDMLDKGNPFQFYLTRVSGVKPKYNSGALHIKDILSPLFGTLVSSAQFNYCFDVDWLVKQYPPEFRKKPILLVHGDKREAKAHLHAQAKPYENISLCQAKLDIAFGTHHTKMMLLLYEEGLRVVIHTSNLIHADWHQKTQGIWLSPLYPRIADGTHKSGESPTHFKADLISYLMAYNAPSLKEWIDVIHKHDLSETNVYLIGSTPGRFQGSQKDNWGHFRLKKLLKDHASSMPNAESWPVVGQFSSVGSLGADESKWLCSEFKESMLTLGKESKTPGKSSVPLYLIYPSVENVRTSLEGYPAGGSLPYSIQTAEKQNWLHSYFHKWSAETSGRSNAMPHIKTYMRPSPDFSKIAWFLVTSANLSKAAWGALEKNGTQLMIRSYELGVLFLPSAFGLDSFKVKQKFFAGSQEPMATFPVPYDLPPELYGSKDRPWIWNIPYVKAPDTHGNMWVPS
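Steps: enzyme plus compound, 15 min RT; add biotin/phosphotyrosine-FITC oligonucleotide (15 nM final), react 5 min; add donor/acceptor beads (10 ug/ml final), 10 min; read AlphaScreen. Tdp1 at 1 nM final.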
TGFb SMAD3 inh – TGF-b pathway inhibition; HepG2 CAGA-GFP TGF-b/SMAD3 reporter, GFP fluorescence, 18 h; TGF-beta stimulated, 500 pg/mL final; Potency, µM (doses to about 46.1 µM), for inactives: top-dose activity, negative = inhibition, usual class: inhibitors; 1.2% of 410,000 active; also: potency is read from the fitted curve at half-maximal effect; % is scaled to controls: 0 for no effect and ±100 for the full control effect; nearly all actives have a fitted effect of over 65% in size
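HEPG2 CAGA-GFP cells (1000/well, DMEM with 1% FBS) were pre-incubated 2 h at 37 degrees C, given compound by pin tool, then stimulated with TGF-beta at 500 pg/mL final for 18 h before per-cell GFP fluorescence imaging.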
DT40 TDP1 CPT – DT40-hTDP1 cell growth loss with CPT. 12% of 420,000 active. Potency, µM (doses to about 46.2 µM), without a hit: at the top dose activity change, negative = growth inhibition, hits mostly inhibitors. chicken DT40 Tdp1-/-;hTDP1 cells + 20 nM CPT, ATP luminescence, 48 h; also: potency is read from the fitted curve at half-maximal effect; % is scaled to controls: 0 for no effect and ±100 for the full control effect; nearly all actives have a fitted effect of over 55% in size
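Chicken DT40 Tdp1-/- cells complemented with human TDP1, 400 cells/well, exposed to compounds plus 20 nM camptothecin for at least 48 h at 37 C; viability read as ATP content by CellTiter-Glo luminescence.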
IL1B secr inh – inhibitors of inflammasome signaling (IL-1 beta secretion). THP-1 LPS/ATP IL-1B secretion, AlphaLISA, 16 h; stronger effect = lower value. activity change, % at 57.5 µM. 4.7% of 360,000 active; in the data active = activity change below about -50%; inconclusive = mostly about -30% to -49%; also: % is scaled to controls: 0 for no effect and ±100 for the full control effect
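Secreted IL-1B measured by AlphaLISA bead assay after 16 h compound exposure of THP-1 cells; compounds (final up to 57.5 uM) added 1 h before LPS (250 ng/mL) and ATP (1.25 mM) stimulation; lower signal means less secretion.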
HepG2 tox – kills HepG2 cells in TGF-b inhibitor counter-screen | Potency, µM (top dose mostly 46.1 µM), for the others: top-dose activity change, negative = cytotoxicity, usual class: cytotoxic | 0.76% of 410,000 active | HepG2 CAGA-GFP viability, ATP luminescence, 18 h; also: potency is read from the fitted curve at half-maximal effect
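CellTiter-Glo luminescence gave cytotoxicity after 18 hours at 37 degrees C. The cells were HepG2 CAGA-GFP in 1% FBS DMEM, stimulated with 500 pg/mL TGF-beta after compound addition. %Activity was normalised to no-cell wells (complete cell-killing) and DMSO (no toxicity), and curves were fitted and classified.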
Numbers without * were called inactive; [ ] = remark or other dose. Unless noted, calls follow the shape of the dose curve; as a rule, active = well fitted curve in the direction sought with a large enough effect; inconclusive = small, poorly fitted or top-dose-only effect, or another doubt; inactive = no such curve, though single readings can be large; an effect the other way counts as inactive or inconclusive.

Results for COc1ccccc1C(=O)Nc1ccc2nc(SCCOc3ccccc3C)sc2c1 ?
DT40 TDP1 no CPT: 18.4µM*; TDP1 inh: 1.6%; TGFb SMAD3 inh: -1.0%; DT40 TDP1 CPT: 16.4µM*; HepG2 tox: -41.0%

Results for Cc1ccc(-n2c(C)cc(C=C3C(=O)N(C)C(=O)N(C)C3=O)c2C)cc1 ?
DT40 TDP1 no CPT: -0.7%; TGFb SMAD3 inh: -1.8%; DT40 TDP1 CPT: 6.0%; IL1B secr inh: -6.1; HepG2 tox: 12.2%

What do the screens show for `Cc1cc(C)cc(NC(=O)c2cc(S(=O)(=O)N3CCc4ccccc43)cn2C)c1`?
DT40 TDP1 no CPT: -20.4%; TDP1 inh: -5.2%; TGFb SMAD3 inh: inconclusive; DT40 TDP1 CPT: -10.1%; HepG2 tox: -35.4%

How did O=S(=O)(NCCc1csc2nc(-c3ccc(F)cc3)nn12)c1ccc(Br)cc1 do in these assays?
DT40 TDP1 no CPT: inconclusive; TDP1 inh: -2.6%; TGFb SMAD3 inh: 0.0%; DT40 TDP1 CPT: inconclusive; HepG2 tox: -25.8%

What do the screens show for `CN(C)C(=O)c1cccc(-c2cccc(-c3nc(C(=O)NCc4ccccc4)cc4c3[C@H](CCO)N(S(=O)C(C)(C)C)C4)c2)c1` (some centres undefined)?
DT40 TDP1 no CPT: inconclusive; TGFb SMAD3 inh: 3.3%; DT40 TDP1 CPT: inconclusive; IL1B secr inh: 0.0; HepG2 tox: -0.4%

What do the screens show for `CCOc1ccc(Cn2c(CNS(=O)(=O)c3c(C)cc(C)cc3C)nc3cccnc32)cc1`?
DT40 TDP1 no CPT: 18.4µM*; TDP1 inh: 6.6%; TGFb SMAD3 inh: inconclusive; DT40 TDP1 CPT: inconclusive; HepG2 tox: -23.0%

Results for CC(C)(C)OC(=O)N1CCC(c2c(C(=O)NCc3ccccc3)cnn2-c2cccc(F)c2)CC1 ?
DT40 TDP1 no CPT: 18.4µM*; TDP1 inh: 6.3%; TGFb SMAD3 inh: inconclusive; DT40 TDP1 CPT: inconclusive; HepG2 tox: -42.3%

Results for COc1cccc(-c2cnc3c(NC=O)cc(-c4ccoc4)cn23)c1 ?
DT40 TDP1 no CPT: 14.6µM*; TGFb SMAD3 inh: inconclusive; DT40 TDP1 CPT: 13µM*; IL1B secr inh: 60.8; HepG2 tox: -0.7%

Results for Cn1c(=O)cc(OCC(=O)NCc2cccs2)c2ccccc21 ?
DT40 TDP1 no CPT: -18.8%; TDP1 inh: 2.5%; TGFb SMAD3 inh: 1.4%; DT40 TDP1 CPT: -17.1%; IL1B secr inh: -1.7; HepG2 tox: 0.5%

How did Cc1ccccc1N1C(=O)C2CCCN2C1=S (centres undefined) do in these assays?
DT40 TDP1 no CPT: inconclusive; TDP1 inh: 3.0%; TGFb SMAD3 inh: -3.0%; DT40 TDP1 CPT: -28.7%; IL1B secr inh: -8.2; HepG2 tox: -2.8%

What do the screens show for `COc1ccc(-c2cc(C(=O)NCCN3CCOCC3)c3ccccc3n2)cc1`?
DT40 TDP1 no CPT: inconclusive; TDP1 inh: -7.7%; TGFb SMAD3 inh: 3.5%; DT40 TDP1 CPT: -24.0%; IL1B secr inh: -12.2; HepG2 tox: -28.4%

How did COc1cccc(-c2nc(-c3ccc4c(c3)-c3ccccc3S4(=O)=O)c(-c3ccccc3)[nH]2)c1OC do in these assays?
DT40 TDP1 no CPT: 4.11µM*; TDP1 inh: -0.4%[56.1 µM]; TGFb SMAD3 inh: 2.3%; DT40 TDP1 CPT: 7.31µM*; IL1B secr inh: -25.1; HepG2 tox: -2.5%

Results for O=C(COc1ccc(/C=N/NS(=O)(=O)c2ccccc2)cc1)NCc1ccccc1 ?
DT40 TDP1 no CPT: -28.3%; TDP1 inh: 2.5%; TGFb SMAD3 inh: 16.5%; DT40 TDP1 CPT: 0.3%; IL1B secr inh: 4.5; HepG2 tox: 13.9%

How did NCCCNC(=O)Cn1c(=O)c2c3c(sc2n(Cc2ccccc2)c1=O)CCCC3 do in these assays?
DT40 TDP1 no CPT: inconclusive; TGFb SMAD3 inh: 0.0%; DT40 TDP1 CPT: 20.6µM*; IL1B secr inh: 3.0; HepG2 tox: -5.5%

What do the screens show for `COc1ccc(-c2c3c(=O)n(C)c(=O)n(C)c3c3n2-c2ccccc2NC3c2ccc(O)cc2O)cc1` (centres undefined)?
DT40 TDP1 no CPT: 16.4µM*; TDP1 inh: 2.9%; TGFb SMAD3 inh: inconclusive; DT40 TDP1 CPT: 16.4µM*; HepG2 tox: -113.7%

Results for O=C(Nc1ccc2c(c1)OCO2)c1cc(C2CCCN(C(=O)C3CCCCC3)C2)on1 (centres undefined) ?
DT40 TDP1 no CPT: inconclusive; TGFb SMAD3 inh: -6.0%; DT40 TDP1 CPT: 23.1µM*; IL1B secr inh: -21.6; HepG2 tox: -35.4%

What do the screens show for `CC(/C=C1\SC(=S)N(CCC(=O)Nc2cccc(C(=O)O)c2)C1=O)=C\c1ccccc1`?
DT40 TDP1 no CPT: 4.1%; TGFb SMAD3 inh: -10.8%; DT40 TDP1 CPT: 9.3%; IL1B secr inh: 31.2; HepG2 tox: -32.1%

How did COc1cccc2c3c(c(C)nc12)CCN3c1ccccc1 do in these assays?
DT40 TDP1 no CPT: 14.6µM*; TDP1 inh: 2.7%; TGFb SMAD3 inh: -17.0%; DT40 TDP1 CPT: inconclusive; IL1B secr inh: -92.7*; HepG2 tox: -30.7%

What do the screens show for `O=C1S/C(=C/c2ccccc2)C(=O)N1CC(O)Cn1c2ccccc2c2ccccc21` (centres undefined)?
DT40 TDP1 no CPT: 23.1µM*; TDP1 inh: 5.5%; TGFb SMAD3 inh: -10.1%; DT40 TDP1 CPT: 23.1µM*; IL1B secr inh: -14.0; HepG2 tox: -5.4%

How did COc1cc(OC)cc(N(C(=O)CNC(=O)c2cccs2)C(C(=O)NCC2CCCO2)c2ccc(OC)c(OC)c2)c1 (centres undefined) do in these assays?
DT40 TDP1 no CPT: 1.5%; TDP1 inh: -1.2%; TGFb SMAD3 inh: -2.7%; DT40 TDP1 CPT: 10.9%; IL1B secr inh: 39.6; HepG2 tox: -14.9%

What do the screens show for `O=C(Cc1n[nH]c(=O)c2ccccc12)NCc1ccccc1`?
DT40 TDP1 no CPT: -19.9%; TDP1 inh: 0.0%; TGFb SMAD3 inh: 8.6%; DT40 TDP1 CPT: inconclusive; IL1B secr inh: 9.7; HepG2 tox: 6.1%

Results for COc1ccc(NC(=O)c2c(NC(=O)c3cccc(C)c3)sc3c2CCC3)cc1 ?
DT40 TDP1 no CPT: 2.6%; TGFb SMAD3 inh: 19.5%; DT40 TDP1 CPT: 8.3%; HepG2 tox: 4.9%

Results for Cc1cccc(COCC(Cc2ccccc2)N2CCN(C(=O)c3cccc(Cl)c3)CCC2=O)c1 (centres undefined) ?
DT40 TDP1 no CPT: 18.4µM*; TDP1 inh: 0.0%; TGFb SMAD3 inh: inconclusive; DT40 TDP1 CPT: 25.9µM*; IL1B secr inh: -60.6*; HepG2 tox: -28.5%

Results for COc1cccc2c1OC1(C)CC2NC(=O)N1c1cccc(C(=O)N2CCN(c3ccccn3)CC2)c1 (centres undefined) ?
DT40 TDP1 no CPT: inconclusive; TDP1 inh: 5.1%; TGFb SMAD3 inh: -0.3%; DT40 TDP1 CPT: -2.5%; IL1B secr inh: -15.1; HepG2 tox: -18.3%

Results for COc1ccc(C(=O)Nc2ccc3nc4c(c(Nc5ccc(OC)c(OC)c5)c3c2)CCCC4)c(OC)c1 ?
DT40 TDP1 no CPT: 2.91µM*; TDP1 inh: 8.8%; TGFb SMAD3 inh: inconclusive; DT40 TDP1 CPT: 3.26µM*; HepG2 tox: -87.7%
